Compounds without any hit were thinned out: in the full panel of roughly 79,000, 15% have a hit. Active and inactive are the calls of the source. Rule as the data show it: active = growth inhibition above about 70%; inactive = the rest.
How the values were obtained:
[1] = NCI Yeast Anticancer Drug Screen. Data for the rad52 strain (AID 147);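 also: 0% = growth of vehicle-treated control cultures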; conditions: S. cerevisiae rad52 mutant growth inhibition, hits give high values
Method in brief: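 Inhibition of yeast growth, referenced to vehicle controls, was the measured output for a strain with defective DNA damage repair.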

[2] = NCI Yeast Anticancer Drug Screen. Data for the wt1 strain (AID 149);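 also: 0% = growth of vehicle-treated wt1 cultures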; conditions: S. cerevisiae wt1 strain (SPY 50644) growth inhibition, hits give high values
Method in brief: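 Readout: yeast growth inhibition, normalised to vehicle controls, in the wt1 strain exposed to test compounds.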

[3] = NCI Yeast Anticancer Drug Screen. Data for the rad50EPP+ strain (AID 151);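 also: 0% = growth of vehicle-treated control cultures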; conditions: S. cerevisiae rad50 mutant strain, hits give high values
Method in brief: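 Genetically defined yeast (rad50EPP+, DNA damage repair alteration) is grown with compound, and inhibition of growth is expressed relative to vehicle-treated controls.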

[4] = NCI Yeast Anticancer Drug Screen. Data for the mgt1 strain (AID 153); conditions: S. cerevisiae mgt1 mutant growth inhibition, hits give high values
Method in brief: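 In the mgt1 strain, test compounds were added and growth inhibition was determined relative to vehicle-treated controls.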

[5] = NCI Yeast Anticancer Drug Screen. Data for the rad50 strain (AID 155);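 also: 0% = growth of vehicle-only cultures of the same strain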; conditions: S. cerevisiae rad50 strain growth inhibition, hits give high values
Method in brief: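 Compounds were tested on a yeast strain with an engineered DNA damage repair alteration; the reported value is growth inhibition normalised to vehicle treatment.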

[6] = NCI Yeast Anticancer Drug Screen. Data for the mec2-1 strain (AID 157); conditions: S. cerevisiae mec2-1 strain, hits give high values
Method in brief: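 Each compound was tested on mec2-1 yeast, a strain altered in DNA damage repair or cell cycle control. Growth inhibition is reported relative to vehicle.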

[7] = NCI Yeast Anticancer Drug Screen. Data for the rad14 strain (AID 159);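 also: 0% = growth of vehicle-treated control cultures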; conditions: S. cerevisiae rad14 strain growth inhibition, hits give high values
Method in brief: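 Compound-treated yeast with a defined DNA-repair lesion; growth inhibition normalised to vehicle-treated cultures.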

[8] = NCI Yeast Anticancer Drug Screen. Data for the sgs1 mgt1 strain (AID 161);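 also: 0% = growth of cultures given vehicle only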; conditions: S. cerevisiae sgs1 mgt1 strain, hits give high values
Method in brief: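 Read-out: growth inhibition vs vehicle controls. Cells: mutant yeast strain deficient in DNA damage repair.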

[9] = NCI Yeast Anticancer Drug Screen. Data for the CLN2oe strain (AID 163);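 also: 0% = growth of vehicle-only control cultures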; conditions: S. cerevisiae CLN2oe strain, hits give high values
Method in brief: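 First, the altered yeast strain was treated with each compound; second, its growth was measured; finally, inhibition was derived by comparison with vehicle controls.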

[10] = NCI Yeast Anticancer Drug Screen. Data for the cln2 rad14 strain (AID 165);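 also: 0% = growth equal to vehicle treated cultures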; conditions: S. cerevisiae cln2 rad14 strain, hits give high values
Method in brief: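 Test compounds were added to cln2 rad14 yeast cultures; inhibition of growth was then determined by comparison with vehicle treatment.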

[11] = NCI Yeast Anticancer Drug Screen. Data for the bub3 strain (AID 167); conditions: S. cerevisiae bub3 mutant strain, hits give high values
Method in brief: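 Growth of a checkpoint-deficient yeast mutant is measured after compound exposure. Values represent inhibition relative to vehicle.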

[12] = NCI Yeast Anticancer Drug Screen. Data for the wt2 strain (AID 169);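 also: 0% = growth of vehicle-treated yeast cultures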; conditions: S. cerevisiae wt2 strain growth inhibition, hits give high values
Method in brief: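 The panel's yeast strains carry defined changes in DNA repair or cell cycle genes. Each strain is grown with compound, and growth loss is scored relative to vehicle.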

[13] = NCI Yeast Anticancer Drug Screen. Data for the mlh1 strain (AID 171);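 also: 0% = growth of vehicle-treated control cultures of the same strain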; conditions: S. cerevisiae mlh1 strain growth inhibition, hits give high values
Method in brief: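 Inhibition values reflect reduced yeast growth in the presence of compound, referenced to vehicle controls, using a strain chosen for its alteration in DNA repair or cell cycle control.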

[14] = NCI Yeast Anticancer Drug Screen. Data for the sgs1 strain (AID 173);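 also: 0% = growth of vehicle-only control cultures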; conditions: S. cerevisiae sgs1 mutant, hits give high values
Method in brief: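 Vehicle-treated cultures served as reference for growth inhibition of a yeast strain altered in DNA damage repair or cell cycle control after compound exposure.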

[15] = NCI Yeast Anticancer Drug Screen. Data for the mlh1 rad18 strain (AID 175); conditions: S. cerevisiae mlh1 rad18 strain growth inhibition, hits give high values
Method in brief: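 Inhibition values reflect reduced growth of mutant yeast versus vehicle-treated controls following compound exposure; the mutations affect DNA damage repair.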

[16] = NCI Yeast Anticancer Drug Screen. Data for the rad18 strain (AID 177); conditions: S. cerevisiae rad18 mutant growth inhibition, hits give high values
Method in brief: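 Steps: expose repair-mutant yeast to compound; measure growth; express as inhibition relative to vehicle control.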

[17] = at 5.0 µM (retest, dose inferred, filed as 0.5)
[18] = at 50.0 µM (retest, dose inferred, filed as 5.0)

Measured: growth inhibition

CC(C)OP(=O)(OC(C)C)/C(Cl)=N/Nc1ccc([N+](=O)[O-])cc1
active: [1]; at 33.0 µM 90% | [1]; at 100.0 µM 95% | [2]; at 100.0 µM 85% | [3]; at 11.0 µM 93% | [3]; at 33.0 µM 96% | [3]; at 100.0 µM 96% | [4]; at 33.0 µM 78% | [4]; at 100.0 µM 94% | [5]; at 33.0 µM 93% | [5]; [18] 95% | [5]; at 50.0 µM 88.7% | [5]; at 100.0 µM 94% | [6]; at 33.0 µM 81% | [6]; [18] 80% | [6]; at 50.0 µM 81% | [6]; at 100.0 µM 90% | [7]; at 100.0 µM 80% | [8]; [18] 74% | [8]; at 50.0 µM 90.8% | [9]; at 11.0 µM 79% | [9]; at 33.0 µM 95% | [9]; at 100.0 µM 96% | [10]; [18] 80% | [10]; at 50.0 µM 89.2% | [11]; at 11.0 µM 86% | [11]; at 33.0 µM 95% | [11]; [18] 95% | [11]; at 50.0 µM 91.6% | [11]; at 100.0 µM 95% | [12]; at 33.0 µM 71% | [12]; at 100.0 µM 93% | [13]; at 11.0 µM 86% | [13]; at 33.0 µM 96% | [13]; at 100.0 µM 94% | [14]; at 11.0 µM 94% | [14]; at 33.0 µM 97% | [14]; at 100.0 µM 98% | [15]; [18] 97% | [15]; at 50.0 µM 87.3% | [16]; at 11.0 µM 85% | [16]; at 33.0 µM 96% | [16]; at 100.0 µM 96%
inactive: [1]; at 1.2 µM -10% | [1]; at 3.7 µM -6% | [1]; at 11.0 µM 52% | [2]; at 1.2 µM -10% | [2]; at 3.7 µM -10% | [2]; at 11.0 µM 19% | [2]; at 33.0 µM 38% | [3]; at 1.2 µM 25% | [3]; at 3.7 µM 50% | [4]; at 1.2 µM -21% | [4]; at 3.7 µM -29% | [4]; at 11.0 µM 16% | [5]; at 1.2 µM -10% | [5]; at 3.7 µM -21% | [5]; [17] 19% | [5]; at 11.0 µM 61% | [6]; at 1.2 µM -5% | [6]; at 3.7 µM -3% | [6]; [17] 13% | [6]; at 11.0 µM 52% | [7]; at 1.2 µM -8% | [7]; at 3.7 µM 6% | [7]; at 11.0 µM 24% | [7]; at 33.0 µM 34% | [8]; [17] 6% | [9]; at 1.2 µM 18% | [9]; at 3.7 µM 20% | [10]; [17] 28% | [11]; at 1.2 µM -4% | [11]; at 3.7 µM 3% | [11]; [17] 29% | [12]; at 1.2 µM 3% | [12]; at 3.7 µM 5% | [12]; at 11.0 µM 39% | [13]; at 1.2 µM 13% | [13]; at 3.7 µM 23% | [14]; at 1.2 µM 28% | [14]; at 3.7 µM 23% | [15]; [17] 47% | [16]; at 1.2 µM 29% | [16]; at 3.7 µM 28%
